About 83,000 compounds went through this panel and 20% of them were active in at least one assay; those are over-represented in the sample as a whole.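 Step 1: grow cells in 96-well plates. Step 2: add test compound at a single concentration. Step 3: incubate 48 h. Step 4: record percent growth.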 Calls of active or inactive are those of the source. How the source made its calls: active means growth percent below 10; inactive means the rest.
How the values were obtained:
Assay in all cases: NCI-60 one-dose screen, 48 h (100 = growth as untreated, 0 = no growth, -100 = all killed)
SK-MEL-2 melanoma = conditions: 10 µM unless noted
SN12C renal = conditions: 10 µM unless noted
UO-31 renal = conditions: 10 µM unless noted
ACHN renal = conditions: 10 µM unless noted
CAKI-1 renal = conditions: 10 µM unless noted
A498 renal = conditions: 10 µM unless noted
MOLT-4 leukemia = conditions: 10 µM unless noted
EKVX NSCLC = conditions: 10 µM
TK-10 renal = conditions: 10 µM unless noted
CCRF-CEM leukemia = conditions: 10 µM

Measured: growth

CCC(C)(CC)c1ccc(O)c(C)c1
inactive: SK-MEL-2 melanoma 82.2% | SN12C renal 102% | UO-31 renal 102% | ACHN renal 106% | CAKI-1 renal 109% | A498 renal 100% | MOLT-4 leukemia 106%

O=C(Nc1ccc(-n2cc(-c3ccncc3)c(-c3ccc(Cl)c(O)c3)n2)cc1)c1ccc(Cl)c(Cl)c1
active: CAKI-1 renal 0.324%
inactive: EKVX NSCLC 61.8% | SN12C renal 65.7% | UO-31 renal 14.8% | TK-10 renal 33% | ACHN renal 38.4% | A498 renal 83.8% | CCRF-CEM leukemia 40.2% | MOLT-4 leukemia 22.3%

CC(=O)N1CCN(CCNC(=O)n2cc(-c3ccncc3)c(-c3cc(O)cc(Cl)c3)n2)CC1
inactive: EKVX NSCLC 112% | SN12C renal 94.4% | UO-31 renal 72.9% | TK-10 renal 62.5% | ACHN renal 76.9% | CAKI-1 renal 99% | A498 renal 93.1% | CCRF-CEM leukemia 71.6% | MOLT-4 leukemia 67.3%

Br/C(=N\Nc1nn[nH]n1)c1ccccc1
inactive: SK-MEL-2 melanoma 90.9% | UO-31 renal 78.6% | ACHN renal 92.7% | CAKI-1 renal 92.5% | A498 renal 114% | MOLT-4 leukemia 105%

OCCN1CCN(CC/C=C2/c3ccccc3Sc3ccc(C(F)(F)F)cc32)CC1
inactive: SK-MEL-2 melanoma 79.8% | SN12C renal 72.6% | UO-31 renal 40.1% | ACHN renal 79% | CAKI-1 renal 74.9% | A498 renal 79.2% | MOLT-4 leukemia 41.3%

Nc1nc2cc(O)ccc2n2cc3c(F)cccc3c12
inactive: EKVX NSCLC 24.8% | SN12C renal 47% | ACHN renal 18.9% | A498 renal 41.5% | CCRF-CEM leukemia 58.4%
active: UO-31 renal 2.79% | TK-10 renal -12.5% | CAKI-1 renal -12.1%

Cc1cc2cn3c4ccc(O)cc4nc(N)c3c2cc1C
inactive: EKVX NSCLC 37.2% | SN12C renal 44.6% | A498 renal 21.1% | CCRF-CEM leukemia 11.5%
active: UO-31 renal 6.2% | TK-10 renal 5.03% | ACHN renal 7.58% | CAKI-1 renal -4.28% | MOLT-4 leukemia 5.17%

N#Cc1c2ncccc2c2nnc3cc(Cl)c(Cl)cc3n12
inactive: EKVX NSCLC 84.1% | UO-31 renal 76.3% | TK-10 renal 67.7% | ACHN renal 84.5% | CAKI-1 renal 70.3% | A498 renal 115% | MOLT-4 leukemia 98.9%

O=C(N/N=C\c1ccc(-c2ccc(Br)cc2)o1)c1cc2oc(-c3cccc(C(F)(F)F)c3)cc2[nH]1
inactive: EKVX NSCLC 142% | SN12C renal 107% | UO-31 renal 122% | TK-10 renal 127% | ACHN renal 95% | MOLT-4 leukemia 66.6%
active: CCRF-CEM leukemia 0.0711%

C=CCNCCC#N
inactive: SN12C renal 109% | UO-31 renal 102% | TK-10 renal 110% | ACHN renal 105% | CAKI-1 renal 113% | A498 renal 120% | MOLT-4 leukemia 107%

COc1ccc(C(=O)N2N=C(c3ccc(Br)cc3)CC2c2cn(-c3ccccc3)nc2-c2ccccc2)cc1 (stereo not drawn)
inactive: EKVX NSCLC 78.5% | SN12C renal 58.9% | UO-31 renal 84.5% | ACHN renal 87.8% | CAKI-1 renal 75% | A498 renal 89.1% | CCRF-CEM leukemia 67.9% | MOLT-4 leukemia 46.1%

COc1cc(/C(=C2/O[C@@H]([C@H]3COC(C)(C)O3)[C@H]3OC(C)(C)O[C@@H]23)c2ccc3c(c2)OCO3)cc(OC)c1OC
inactive: EKVX NSCLC 74.3% | SN12C renal 59.9% | TK-10 renal 70.7% | ACHN renal 26.4% | CAKI-1 renal 68.6% | CCRF-CEM leukemia 93.1% | MOLT-4 leukemia 106%

CCCCCCNc1nc(N2CCOCC2)c2[nH]c(NCCCCCC)nc2n1
active: EKVX NSCLC -51.5% | SN12C renal -94.9% | UO-31 renal -81% | TK-10 renal -97.2% | ACHN renal -92.7% | CAKI-1 renal -63.8% | CCRF-CEM leukemia -32.3% | MOLT-4 leukemia -53.6%

COc1ccc2cn3c4ccc(O)cc4[nH]c(=O)c3c2c1
inactive: EKVX NSCLC 39% | SN12C renal 51.7% | UO-31 renal 23.6% | ACHN renal 28.3% | A498 renal 24.5% | CCRF-CEM leukemia 29.2% | MOLT-4 leukemia 15.2%
active: TK-10 renal -2.48%

Clc1ccc(I)c2ccccc12
inactive: SN12C renal 111% | UO-31 renal 82.6% | TK-10 renal 92.6% | ACHN renal 103% | CAKI-1 renal 95.6% | A498 renal 117% | MOLT-4 leukemia 98.9%

NCCCOc1cc2ccccc2cc1C(=O)Nc1ccc(Cl)cc1OC(=O)c1cc2ccccc2cc1OCCCN
active: EKVX NSCLC -53.7% | SN12C renal -41.2% | ACHN renal -96.7% | CAKI-1 renal -75.7% | A498 renal -96.1% | MOLT-4 leukemia -17%

COC(=O)C(Cc1cnc[nH]1)N1CC(=O)N2[C@@H](c3ccccc3)SC[C@H]2C1=O (stereo partly drawn)
inactive: EKVX NSCLC 101% | SN12C renal 107% | UO-31 renal 88.4% | ACHN renal 106% | CAKI-1 renal 94.1% | A498 renal 95.9% | CCRF-CEM leukemia 99.6% | MOLT-4 leukemia 99.7%

O=C(Nc1ccc(-n2cc(-c3ccncc3)c(-c3ccc(Cl)c(O)c3)n2)cc1)Nc1ccc(Cl)c(C(F)(F)F)c1
inactive: SN12C renal 31.1% | A498 renal 63.6%
active: EKVX NSCLC 1.43% | UO-31 renal -32.6% | TK-10 renal -12.1% | ACHN renal 2.3% | CAKI-1 renal -32.5% | MOLT-4 leukemia -1.95%

Cc1ccccc1-n1c(C)nc2cc(NC(=O)c3ccc(Cl)cc3)ccc2c1=O
inactive: EKVX NSCLC 51.5% | SN12C renal 68.6% | UO-31 renal 77.8% | ACHN renal 48.1% | CAKI-1 renal 58.8% | A498 renal 60.6% | CCRF-CEM leukemia 52.7% | MOLT-4 leukemia 71.7%

CCCCCCCCc1ccc(CCC(N)(CO)CO)cc1
active: UO-31 renal -7.93% | ACHN renal -37.2% | CCRF-CEM leukemia -5.69% | MOLT-4 leukemia -28.3%
inactive: EKVX NSCLC 54.8% | TK-10 renal 16.6% | CAKI-1 renal 16.1% | A498 renal 90.1%

O=C(Nc1ccc(-n2cc(-c3ccncc3)c(-c3ccc(Cl)c(O)c3)n2)cc1)c1cc(C(F)(F)F)cc(C(F)(F)F)c1
inactive: EKVX NSCLC 97.4% | SN12C renal 74.7% | UO-31 renal 67.5% | TK-10 renal 65.4% | CAKI-1 renal 60.4% | A498 renal 87.7% | CCRF-CEM leukemia 72.9% | MOLT-4 leukemia 55.6%

C/C=C/C/C=C/[C@H](C)C[C@H](O)[C@@H]1C[C@@H]2O[C@H]2/C=C/[C@H](O)[C@@H](O)/C=C/C[C@H](C)CC(=O)O1
inactive: EKVX NSCLC 121% | SN12C renal 79.1% | UO-31 renal 56.9% | TK-10 renal 42.8% | ACHN renal 77.5% | A498 renal 115% | CCRF-CEM leukemia 51.3% | MOLT-4 leukemia 81.5%

COc1ccc2c(c1)cn1c3ccc(O)cc3[nH]c(=O)c21
inactive: EKVX NSCLC 47.9% | SN12C renal 40.2% | UO-31 renal 23.3% | TK-10 renal 13% | CAKI-1 renal 22.2% | A498 renal 40.7% | CCRF-CEM leukemia 18.5% | MOLT-4 leukemia 19.2%

O=C(CN1CCN(c2cccc(Cl)c2)CC1)N1CCN(c2nnc(-c3ccc(Cl)cc3)c(-c3ccc(Cl)cc3)n2)CC1
inactive: EKVX NSCLC 59% | SN12C renal 75.7% | TK-10 renal 90.2% | ACHN renal 65.3% | A498 renal 63.1% | CCRF-CEM leukemia 48.7% | MOLT-4 leukemia 36.4%

Reference: PubChem BioAssay (NCI)
